# PLK1 PBD inh – inhibitors of human PLK1 polo-box domain binding; Plk1 PBD binding of FITC phosphopeptide, fluorescence polarization; Potency, µM, for inactives: max response, negative = inhibition, usual class: inhibitors; actives 2.8% (n = 360,000); also: potency is read from the fitted curve at half-maximal effect; series mostly up to about 57 µM; % is scaled to controls: 0 for no effect and ±100 for the full control effect; nearly all actives have a fitted effect of over 65% in size
# WRN helicase inh – WRN helicase (human) inhibition; Q14191; WRN helicase unwinding, fluorescent forked duplex, kinetic; Potency, µM (highest dose often 114 µM), for inactives: at the top dose activity change, negative = inhibition, hits mostly inhibitors; actives 0.46% (n = 360,000); also: potency is read from the fitted curve at half-maximal effect; % is scaled to controls: 0 for no effect and ±100 for the full control effect; nearly all actives have a fitted effect of over 55% in size
#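 WRN at 20 nM final preincubated with compound 15 min at room temperature; reaction started with 100 nM fluorophore/quencher forked duplex oligonucleotide and 2 mM ATP final. Unwinding followed kinetically by red fluorescence (ex 525, em 598 nm).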
# FEN1 inh – blocks human flap endonuclease 1; Recombinant FEN1 flap cleavage, fluorescence, 15 min; P39748; Potency, µM (highest dose often 114 µM), for inactives: at the top dose activity change, negative = inhibition, actives largely listed as inhibitors; actives 0.35% (n = 390,000); also: potency is read from the fitted curve at half-maximal effect; % is scaled to controls: 0 for no effect and ±100 for the full control effect; nearly all actives have a fitted effect of over 65% in size
# Target sequence (P39748 whole entry, looked up): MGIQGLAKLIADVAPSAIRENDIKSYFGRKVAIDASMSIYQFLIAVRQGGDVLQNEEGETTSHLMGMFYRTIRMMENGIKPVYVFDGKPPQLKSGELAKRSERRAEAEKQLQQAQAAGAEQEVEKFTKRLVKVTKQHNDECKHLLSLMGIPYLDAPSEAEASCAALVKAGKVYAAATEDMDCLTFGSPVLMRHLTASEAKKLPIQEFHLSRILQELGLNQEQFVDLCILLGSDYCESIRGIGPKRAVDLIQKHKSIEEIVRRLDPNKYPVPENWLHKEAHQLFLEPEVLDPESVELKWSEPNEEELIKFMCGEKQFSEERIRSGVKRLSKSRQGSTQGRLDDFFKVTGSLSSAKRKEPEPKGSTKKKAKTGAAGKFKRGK
#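 Concentration–response screening of FEN1 (10 nM): 15 min compound preincubation at room temperature, reaction started with 50 nM substrate and read at 0 and 15 min. Corrected, normalized data were fitted by a four-parameter Hill equation.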
# PI5P4K alpha inh – blocks human PI5P4K alpha kinase activity; P48426; PI5P4Kalpha enzyme, ADP-Glo luminescence, 60 min; hits give low values; max response, %; actives 1.2% (n = 330,000); AID 652105; active = max response of -50% or lower; inconclusive = between -30% and -50%; inactive = -30% or higher; also: value at the top dose of about 77 µM; % is scaled to controls: 0 for no effect and ±100 for the full control effect
# Target sequence (P48426 whole entry, looked up): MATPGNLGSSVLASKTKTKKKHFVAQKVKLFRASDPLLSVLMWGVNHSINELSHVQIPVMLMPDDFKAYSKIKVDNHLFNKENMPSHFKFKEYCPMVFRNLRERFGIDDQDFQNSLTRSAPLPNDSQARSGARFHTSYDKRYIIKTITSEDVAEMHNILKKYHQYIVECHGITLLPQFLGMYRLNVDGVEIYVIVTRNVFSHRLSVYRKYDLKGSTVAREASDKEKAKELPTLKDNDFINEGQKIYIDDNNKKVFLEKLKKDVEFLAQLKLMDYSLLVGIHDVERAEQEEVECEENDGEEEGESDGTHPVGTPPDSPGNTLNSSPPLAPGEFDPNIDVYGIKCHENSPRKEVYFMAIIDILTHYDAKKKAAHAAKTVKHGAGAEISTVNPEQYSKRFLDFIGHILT
#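 ADP-Glo luminescence end-point after a 60 min room-temperature kinase reaction. PI5P4Kalpha and substrate in HEPES pH 7.4 buffer with EGTA, 0.1% CHAPS and 5% DMSO; ATP at 5 microM final.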
# VDR inhibitor – blocks the human vitamin D receptor; actives 0.93% (n = 400,000); VDR-SRC2-3 peptide fluorescence polarization, 2 h; Potency, µM, for inactives: max response, negative = inhibition, usual class: inhibitors; P11473; AID 504847; also: potency is read from the fitted curve at half-maximal effect; % is scaled to controls: 0 for no effect and ±100 for the full control effect
#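 After 23 nl compound addition and a short centrifugation, plates sat for 2 hours at ambient temperature; polarization of fluorescence then indicated loss of VDR binding to peptide SRC2-3.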
# TCR act – activates T cell receptor signaling; AID 504894; primary human leukocytes, anti-CD3, IL-2 HTRF, 48 h; 330,000 tested, under 10 active; Potency, µM (series often up to 9.22 µM), without a hit: at the highest dose activation of IL-2 secretion, actives largely listed as activators; also: % of control where 0% means no effect
#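 Primary human leukocytes were stimulated with a-CD3 beads plus compounds for 48 hr without co-stimulation; secreted IL-2 was quantified by HTRF using a-IL-2-K (europium cryptate) and a-IL-2-d2, excited at 320nm with acceptor emission read at 665nm.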
# An asterisk follows results filed as active; u = inconclusive; x = no result given; ! = repeats disagree; [ ] = dose if it differs, or a comment. An excerpt weighted towards active compounds, which were near 3.7% of everything screened. Unless noted, calls follow the shape of the dose curve; as a rule, active = well fitted curve in the direction sought with a large enough effect; inconclusive = small, poorly fitted or top-dose-only effect, or another doubt; inactive = no such curve, though single readings can be large; an effect the other way counts as inactive or inconclusive.
SMILES,PLK1 PBD inh,WRN helicase inh,FEN1 inh,PI5P4K alpha inh,VDR inhibitor,TCR act
Cc1ccc(NC(=O)CN(C)C(=O)c2cccc(S(=O)(=O)NCc3ccccc3)c2)cc1,4.7%,-9.5%,-2.3%,-2.5,3.5%,6.9%
Cn1c(N=NC(=O)c2ccccc2)c(O)c2ccccc21,26.7µM*,-28.1%,0.0%,-19.7,u,4.3%[46.1 µM]
CCCSC1=N/C(=C\C=C\c2ccco2)C(=O)S1,-19.1%,u,50.1µM*,-67.1*,u,-3.7%
CC1CCCN(Cc2nc3c(c(=O)n(C)c(=O)n3C)n2Cc2ccc(Cl)cc2Cl)C1 (stereo unspecified),x,x,4.3%,x,-14.9%,x
COc1ccc(C(=O)O/N=C(\N)c2ccccn2)cc1,-14.1%,4.0%,-0.4%,-71.4*,3.3%,2.6%
CC(=O)N1CC[C@@H]2CC(=O)CC[C@@H]21,x,x,x,x,7.1%,x
Cc1nc2ccc(S(=O)(=O)NC(C(=O)N3CCCC3)C(C)C)cc2s1 (stereo unspecified),29.9µM*,6.6%,-0.2%,-4.8,-29.7%,-0.4%[46.1 µM]
COc1cccc(/C=C/c2ccnc3ccccc23)c1OC,x,x,-15.6%,x,x,x
NN1C(=O)c2cccc3c(C(=O)O)ccc(c23)C1=O,-12.2%,3.7%,4.0%,-63.6*,-20.8%,-11.0%[46.1 µM]
CC(=O)Nc1ccc(SC[C@H](CC(C)C)N2CCN(CCc3ccccc3)CCC2=O)cc1,18.9µM*,-1.2%,1.3%,-0.2,3.2%,15.7%
Cc1occc1C(=O)NCc1cccc(CNC(=O)c2ccoc2C)c1,u,39.8µM*,u,-52.5*,-5.9%,-0.5%
Cc1cc(C)cc(NS(=O)(=O)c2ccc3c(c2)C(C)(C)C(=O)N3C)c1,26.7µM*,-3.4%,0.4%,-2.8,-21.3%,0.1%
COc1cccc(N/N=C/c2cccc(Br)c2O)c1,-10.5%,-19.7%,-2.1%,19.9,-8.0%,-2.5%
COc1ccc(CCCn2ncc3c2nc(N)n2nc(-c4ccco4)nc32)cc1,x,x,x,x,-3.6%,x
COc1cc2c(NC3CCN(C(C)C)CC3)nc(N3CCCN(C)CC3)nc2cc1OCCOCCN1CCCC1,x,x,20µM*,x,x,x
c1ccc2nc3c(cc2c1)CCCCC3,3.36µM*,3.4%,u,u,u,1.4%
CCCC(=O)N1CCN(c2nc3c(OC)ccc(Cl)c3s2)CC1,26.7µM*,3.3%,-16.5%,-3.2,-17.0%,-9.0%
C=C(C)CN(CC)c1nc(N)c(C#N)c(CC#N)c1C#N,-0.7%,-0.9%,-2.1%,u,4.8%,-4.0%
O=C(CC1SC(=O)N(c2ccccc2)C1=O)Nc1cccc2ccccc12 (stereo unspecified),10.6µM*,u,-0.7%,u,44.7µM*,-0.7%
COc1ccc(C)cc1NC(=O)CCn1nc(C)cc1C,x,x,-5.9%,x,14.0%,x
N#CC1=C2SCC(O)(c3ccccc3)N2C(=O)CC1c1cccs1 (stereo unspecified),-9.7%,-13.7%,-10.0%,x,-6.9%,x
CCOC(=O)C(NC(=O)CC)(Nc1ccc(S(=O)(=O)Nc2onc(C)c2C)cc1)C(F)(F)F (stereo unspecified),26.7µM*,1.3%,3.1%,5.9,-15.0%,-9.8%
COc1cccc2cc(C(=O)N(Cc3cccs3)Cc3cccs3)c(=O)oc12,x,x,-17.9%,x,-8.2%,x
COc1cc(/C=C2/C(=O)N(c3ccc(C(=O)O)cc3)N=C2C)cc(OC)c1O,39.9%,-4.1%[11.6 µM],u,-15.0,-1.2%,-5.5%
Cc1cc(Oc2ccc(Cl)cc2Cl)nc(C#N)n1,x,x,8.6%,x,x,x
SMILES,PLK1 PBD inh,WRN helicase inh,FEN1 inh,PI5P4K alpha inh,VDR inhibitor,TCR act
CC(C)(C)NC(=O)C(c1ccncc1)N(Cc1ccc(F)cc1)C(=O)c1ccc(-c2ccccc2)[nH]1 (stereo unspecified),-8.9%,-19.6%,u,-1.7,u,x
O=S(=O)(N/N=C\c1c(F)cccc1Cl)c1ccc(Cl)cc1,15µM*,-9.9%,-0.4%,0.2,u,-0.1%
COc1cc(SC#N)ccc1N=Cc1c(C)[nH]n(-c2ccc(C)cc2C)c1=O,8.44µM*,u,-1.5%,-11.5,u,1.3%
CNC(=O)c1cnc2sc(N3CCC(C)CC3)nn2c1=O,x,x,-17.4%,x,-0.7%,x
CCOC(=O)C1=C(O)C(=O)N(c2ccccc2)C1c1cccc([N+](=O)[O-])c1 (stereo unspecified),-5.4%,1.8%,-0.8%,-4.5,-12.7%,-3.7%
CO/N=C/C(=N\Nc1ccccc1)C(=O)c1ccccc1,23.8µM*,3.9%[57.1 µM],3.2%,14.3,-25.5%,3.1%
O=[N+]([O-])c1cc([N+](=O)[O-])c2oc(-c3ccccc3)c(Br)c2c1O,8.44µM*,u,44.7µM*,-101.8*,-28.3%,-1.5%
NS(=O)(=O)c1ccc(NC(=S)NCCc2ccccc2)cc1,6.7µM*,-1.3%,-16.5%,-11.1,-19.4%,-10.3%
C/C=C/C=C\C(=O)Nc1cccc(C2=NOC3(C2)C[C@@H](C(N)=O)N(C(=O)c2cc([N+](=O)[O-])cc([N+](=O)[O-])c2C)C3)c1 (stereo partly specified),33.6µM*,-7.5%,9.0%,-71.2*,u,-7.0%
CCc1ccc(NC(=O)CCNC(=O)Cn2cnc3ccccc3c2=O)cc1,29.9µM*,-1.2%,0.7%,-15.5,u,-37.0%
c1ccc2c(c1)Sc1ccccc1N2CCN1CCCC1,x,x,x,x,4.4%,x
Cc1ccc(S(=O)(=O)N2CCCc3cc(NS(=O)(=O)c4ccccc4)ccc32)cc1,x,x,-39.2%,x,3.1%,x
Cc1cc(C)nc(SCC(=O)NC2=NN=C(c3ccc(Br)cc3)CS2)n1,-17.7%,-1.2%,-19.6%,x,44.7µM*,-7.5%
N#CC1=C(N)NC(=S)C(C(N)=O)C1c1ccccc1F (stereo unspecified),18.9µM*,u,-3.4%,u,4.47µM*,-0.3%
C(#Cc1ccccc1)C[N+]1(CC#Cc2ccccc2)CCCCC1,26.7µM*,-14.1%,6.5%,-23.5,15.0%,1.8%
CC(O)CSc1nc2c(c(=O)[nH]c(=O)n2C)n1CC(O)COc1ccccc1 (stereo unspecified),26.7µM*,-3.0%,17.8%,-1.5,u,1.9%
CCOC(=O)c1[nH]c2ccccc2c1NC(C)=O,-6.8%,0.1%,-13.1%,-1.1,-0.5%,0.4%
O=C1CSC(=S)N1/N=C/c1ccc2c(c1)OCCO2,u,-31.1%,5.2%,-57.4*,-20.1%,3.7%
CCN(CC)c1ccc(NC(=O)Cn2nc(C)n3cccc3c2=O)c(C)c1,x,x,0.6%,x,13.0%,x
CCOc1ccc(N2C(=O)CC(N3CCN(c4ccccc4OC)CC3)C2=O)cc1 (stereo unspecified),-7.4%,-0.8%,19.7%,-2.7,-31.1%,-11.8%
COc1ccc(C(=O)NNC(=O)C(=O)Nc2ccc(C)c(Cl)c2)cc1,26.7µM*,0.8%,8.1%,-22.1,u,2.3%
COC(=O)c1cc(OC)c(OC)c(OC)c1NC(=O)c1cc(=O)n(C)c(=O)n1C,x,x,13.6%,x,-14.5%,x
Nc1nc(=S)c2ncn([C@@H]3O[C@H](CO)[C@@H](O)[C@H]3O)c2[nH]1,21.2µM*,7.4%,-3.7%,-77.0*,-22.4%,3.9%
